Screening data as filed in PubChem.
ALR H2O2 inh: blocks human ALR sulfhydryl oxidase activity. P55789. purified ALR, DTT oxidation, H2O2 HRP-luminol luminescence. inhibition, % (no concentration beside the values). hit rate 3.8% among 290,000. AID 485317;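 active means mean replicate inhibition above about 79%, with every replicate also reaching it, limit read from the data; inconclusive means only one of the two criteria met; inactive means mean below limit and not every replicate reaching it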
MLLE-PAM2 inh: inhibitors of microRNA-mediated deadenylation, human PABP1 MLLE binding. inhibition, % at 20 µM. P11940. hit rate 0.36% among 360,000. GST-MLLE / FITC-PAM2 fluorescence polarization. AID 588489; in the data active means inhibition above about 35%, passing the limit was not always enough;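 further: plate controls were DMSO wells with GST-MLLE for no effect and wells lacking GST-MLLE protein for full effect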
eIF4H inh: inhibitors of RNA binding by human eIF4H; eIF4H fluorescence polarization binding assay; Q15056; hit rate 0.94% among 290,000; inhibition, % at 35 µM;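 further: calls also rest on retests at 20 µM and on dose response follow-up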
Efflux pump inh: blocks antifungal efflux pumps in multiplex yeast assay; S. cerevisiae Candida pump triplex, Nile Red efflux; inhibition, % at 10 µM; hit rate 0.44% among 330,000; AID 485275;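 active means plate passing quality check with inhibition over a set limit, or well fluorescence over plate mean plus 4 SD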;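 further: Nile Red retained in pooled yeast measured as flow cytometry median fluorescence; 0% = buffer negative control and 100% = Enniatin B positive control; higher means more Nile Red kept so more efflux inhibition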
PABP polyA inh: blocks human PABP binding to poly(A) RNA. inhibition, % at 35 µM. hit rate 1% among 290,000. fluorescence polarization. P11940;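 further: calls also rest on retests at 20 µM and on dose response follow-up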
UBC9 SUMO inh: SUMOylation inhibition. P63279. HTRF SUMOylation assay, SAE1/SAE2 + UBC9, in vitro. inhibition, % at 35 µM. hit rate 0.36% among 290,000. AID 2006; in the data active means inhibition above about 50%, passing the limit was not always enough; inconclusive means no clear call, values can overlap the other calls
* hit, by the source's call; ? = inconclusive; · = no result given. Compounds with a hit are over-represented: about 4.7% of the library has one in this group of screens. Unless noted, how the calls were made is not given here.

SMILES	ALR H2O2 inh	MLLE-PAM2 inh	eIF4H inh	Efflux pump inh	PABP polyA inh	UBC9 SUMO inh
Cc1ccc([C@H]2C[C@H](n3cc(C4CC4)nn3)[C@@H](O)CN2C(=O)c2cccs2)cc1	·	1	·	·	·	·
Cc1ccc2c(CN3CCCCC3)cc(=O)oc2c1C	-3	8	-1	0	8	7
CCN1/C(=C2\C(=O)N(C)C(=S)N2C)C=Cc2ccccc21	43	-108	4	0	6	4
O=C1N(Cc2ccccc2)CC2(Br)COCOC12O (configuration not stated)	·	-79	·	·	·	·
Cc1ccc(CN(C(=O)c2cccs2)C2CCS(=O)(=O)C2)cc1 (configuration not stated)	-8	0	3	0	8	4
Cc1ccccc1NC1=C/C(=N\S(=O)(=O)c2cccs2)c2ccccc2C1=O	-51	23	-11	0	0	73*
O=C(CSC1=NCCN1)NC(c1ccccc1)c1ccccc1	99*	23	-3	0	-10	0
CCCC(=O)NC(c1ccc(Cl)cc1Cl)c1ccc2cccnc2c1O (configuration not stated)	-8	-3	11	0	0	91*
NC(=O)COC(=O)CCCSc1nc2ccccc2s1	-27	-15	-4	0	-18	-5
Cc1ccc(S(=O)(=O)N2CCCC2C(=O)NCc2ccccc2Cl)cc1 (configuration not stated)	-18	2	12	0	6	-6
O=C(O)COc1ccccc1/C=N/NC(=O)CSc1nnc(-c2ccc(Cl)cc2)n1C1CCCCC1	-5	-9	-11	0	8	12
CC1C/C(=N/NC(=O)c2cccc(F)c2)c2ccc(O)cc2C1 (configuration not stated)	99*	-3	0	0	-3	10
Cc1ccc(N2C(=N)/C(=C3/Nc4ccccc4S3)C(c3ccccc3)C2=O)cc1 (configuration not stated)	41	4	84*	0	0.6*	7
CCOc1ccc(C2=CSC3=NCCN23)cc1[N+](=O)[O-]	43	-15	-10	0	-7	5
CCCCn1c(N)c(C(=S)NC(=O)CC(C)C)c(=O)n(C)c1=O	·	41*	6	·	3	-9
O=C(O)CCn1c2c(c3ccccc31)CCCC2	99*	14	-2	0	2	20
CCOc1ccc(N(C)c2ccc(/C=C3/SC(=S)NC3=O)cc2)cc1	-2	-151	?	0	?	23
CC1CCCN(C(=O)COc2ccc(Nc3ccccc3)cc2)C1 (configuration not stated)	99*	-5	2	0	-3	10
Cc1cccc(N2CCN(C(=O)C3CCCN(S(=O)(=O)c4cnc[nH]4)C3)CC2C)c1 (configuration not stated)	99*	1	2	0	-3	10
CCN1C(=O)[C@H]2[C@@H](c3ccc(-c4ccc(F)cc4)c(OC)c3)N[C@@](Cc3ccccc3)(C(=O)OC)[C@H]2C1=O	7	2	·	0	·	·
COc1ccc2c(c1)CC/C(=C\Nc1ccc3c(c1)OCO3)C2=O	-32	-92	66*	0	58*	77
Cn1nc(-c2ccc(Cl)cc2)c2cc(C(=O)NCC3CCCO3)sc21 (configuration not stated)	93*	11	-13	0	6	30
CCN(CC)S(=O)(=O)c1cccc(C(=O)N/N=C/c2cc(OC)c(O)c(OC)c2)c1	99*	1	6	0	0	0
COc1ccc(OC)c(/C=N/NC(=O)CCc2ccc(O)c(O)c2)c1	·	6	21*	0	71*	52
Cc1cc(N2C(=O)C(O)=C(C(=O)c3cc4ccccc4o3)C2c2cccc(Br)c2)no1 (configuration not stated)	98*	-17	3	0	4	8
CC(C)C(=O)N1CCC1(C)C(=O)Nc1ccc2[nH]ccc2c1 (configuration not stated)	·	1	·	·	·	·
O=C(c1ccc(NC(=O)C(c2ccccc2)c2ccccc2)cc1)c1ccc(C(=O)O)c(C(=O)O)c1	94*	13	78*	0	61*	9
COc1ccc(CCC(=O)N2CCN(c3ccccc3)CC2)cc1OC	21	15	0	0	-11	1
